# Among all 2,200 compounds or so, about 1,300 (59%) were called active. How the calls were made is not given here. So high a share suggests a set chosen from earlier hits. The list is a sample of the results. Measured potencies and affinities stand elsewhere.
# Experiment: THP-1 cell cytotoxicity, dose response, cytotoxicity control for Salmonella PhoP regulon inhibitors, S. typhimurium screen hits (AID 2253)
# Details: THP-1 viability, CellTiter-Glo luminescence, 72 h; series mostly up to 50 µM
row,SMILES,outcome
1,CC(=O)Nc1c(O)nc(SCC(=O)N2CCN(c3ccc(F)cc3)CC2)[nH]c1=O,inactive
2,O=C(NCCCN1CCCC1=O)c1ccc(Cl)c(NS(=O)(=O)c2ccc(F)cc2)c1,inactive
3,CC(C)(C)NC(=O)CSc1nnc(-c2ccncc2)o1,inactive
4,CC(=O)NCCOc1c(C)cc(S(N)(=O)=O)cc1C,inactive
5,Cn1cccc1CC(=O)N/N=C/C(Cl)=C/c1ccccc1,inactive
6,CC1(C)CC(=O)c2c(nc3ccccc3c2N)C1,inactive
7,Cc1cc(C(=O)N2CCN(C/C=C/c3ccccc3)CC2)no1,inactive
8,CC(CCc1ccccc1)NC(=O)c1ccccc1 (centres undefined),inactive
9,COCc1cc(C)nc(N2CCc3ccccc32)c1C#N,inactive
10,COc1ccc(-c2cnn3c(N)c(S(=O)(=O)C(C)(C)C)cnc23)cc1,inactive
11,COc1cc(C2NC(=O)NC(c3ccccc3)=C2C(C)=O)ccc1OCC(=O)O (centres undefined),inactive
12,Brc1ccc(NC2=Nc3ccccc3CC2)cc1,inactive
13,COc1ccc(S(=O)(=O)n2nc(OC(=O)c3cccs3)cc2N)cc1,inactive
14,Nc1cc(N)nc(SCC(=O)Nc2ccc3c(c2)OCCCO3)n1,inactive
15,Cc1ccc2cc(C(=O)O)c(C)nc2c1,inactive
16,Cc1cc([N+](=O)[O-])cc2ncccc12,inactive
17,O=C(NCc1cccnc1)c1ccc(Cl)cc1[N+](=O)[O-],inactive
18,CCOc1cc(C2C(C(=O)OC)=C(C)N=C3SCCC(=O)N32)ccc1OC(C)=O (centres undefined),inactive
19,COc1ccc(Oc2coc3cc(OC(=O)c4cccs4)ccc3c2=O)cc1,inactive
20,Cc1cc(C)nc(N(C#N)C(C)C(=O)N(C)C)n1 (centres undefined),inactive
21,O=C(NC(=Nc1ccccc1)N1CCOCC1)Nc1ccccc1,inactive
22,Cc1cccnc1N(C(=O)Nc1ccccc1)C1=NCC(C)(C)S1,inactive
23,OC(COCc1cccs1)CN1CCN(c2ccccn2)CC1 (centres undefined),inactive
24,CCCCOC(=O)CCNc1n[nH]c(=O)[nH]c1=O,inactive
25,Clc1ccc(CNCc2cccs2)cc1Cl,inactive

row,SMILES,outcome
1,O=C(Cc1cn2ccsc2n1)Nc1ccccc1Oc1ccccc1,inactive
2,Cc1ccc(S(=O)(=O)NCCC(=O)OCn2nnc3ccccc3c2=O)cc1,inactive
3,CN(C(=O)/C=C/c1ccccc1)C1CCS(=O)(=O)C1 (centres undefined),inactive
4,CNC(=O)c1ccc(-c2ccc(F)cc2)s1,inactive
5,CCCSc1nc(N2CCCC2)c2c(c1C#N)CC(C)(C)OC2,inactive
6,C=CCNC(=O)c1ccc(N(C)S(=O)(=O)c2ccc(OC)cc2)cc1,inactive
7,CC1CN(C(=O)CCc2ccccc2)C(C)CN1C(=O)CCc1ccccc1 (centres undefined),inactive
8,O=C(c1ccc(Cl)cc1Cl)C1(n2cncn2)Oc2ccccc2C1O (centres undefined),inactive
9,Cc1ccc(C(=O)NCc2ccc(Cl)cc2)o1,inactive
10,O=[N+]([O-])c1ccc(-c2ccn[nH]2)o1,inactive
11,CN(c1ccccc1)S(=O)(=O)c1ccc(C(=O)Nc2nnc(-c3ccc(F)cc3)o2)cc1,inactive
12,COc1cccc(OC)c1C(=O)NC(=S)Nc1cc(-c2nc3ccccc3[nH]2)ccc1Cl,inactive
13,COC(=O)c1c(C(=O)OC)c(-c2cccc(C)c2)n2c1CS(=O)(=O)C2,inactive
14,CCn1cc(C(C)(C)C)c(C#N)c1NC(C)=O,inactive
15,O=C(Cn1cnc2scc(-c3ccccc3)c2c1=O)N1CCOCC1,inactive
16,C=CC1=C(C(=O)O)N2C(=O)[C@@H](NC(=O)/C(=N/OCC(=O)O)c3csc(N)n3)[C@H]2SC1,inactive
17,CC(C)(C)c1n[nH]c(=S)n(/N=C/c2cccs2)c1=O,inactive
18,Cc1ccsc1/C=N/NC(=O)Cn1cnc2ccccc21,inactive
19,C=CCSC1=Nc2sccc2C2=NC(=O)CN12,inactive
20,O=C(CN1CCCCC1)Nc1cccc2c1OCO2,inactive
21,NC(=O)c1oc2ccccc2c1NC(=O)CN1CCCCC1,inactive
22,O=c1[nH]c2cc3c(cc2cc1CN(CCc1ccccc1)Cc1nnnn1CC1CCCO1)OCO3 (centres undefined),inactive
23,CC(C)CNC(=S)NC1CCCC1,inactive
24,Cn1c(SCC(=O)NC(=O)c2cccc([N+](=O)[O-])c2)nnc1-c1ccc(F)cc1,inactive
25,Cc1cc([N+](=O)[O-])ccc1NC(=O)Cc1ccc(F)cc1,inactive

row,SMILES,outcome
1,O=C(CN1CCC(NC(=O)c2cccc(F)c2)CC1)NCc1ccccc1F,inactive
2,CN(C)CCNC(=O)c1ccc(COCC(F)(F)F)cc1,inactive
3,COc1ccc(/C=C/C(=O)O)cc1COc1cccc(C)c1,inactive
4,O=C(NCC(=O)N(c1cccnc1)C(C(=O)NCc1ccco1)c1ccccc1)c1ccco1 (centres undefined),inactive
5,COC(=O)c1ccccc1NC(=O)CS(=O)(=O)Cc1nc(-c2ccc(C)cc2)oc1C,inactive
6,COc1ccc(-c2nnn(CC(=O)N(Cc3ccco3)C(C(=O)NCC3CCCO3)c3ccco3)n2)cc1 (centres undefined),inactive
7,CSCC[C@H](NC(=O)Nc1ccc(C)cc1)C(=O)O,inactive
8,C=C(C)C1Cc2cc3ccc(=O)oc3cc2O1 (centres undefined),inactive
9,CCOC(=O)N1CCC(NC(=O)CCC(=O)c2ccccc2)CC1,inactive
10,COc1ccc(-c2nnc(SCCC(=O)O)n2-c2ccccc2)cc1,inactive
11,Cc1cccnc1NC(=O)CCCN1C(=O)c2ccccc2C1=O,inactive
12,Cc1cccc(C)c1NC(=O)CSc1nnc(NC(=O)CN2CCOCC2)s1,inactive
13,CCCOc1ccc(C(=O)NC(=S)N2CCN(c3cc4c(cc3F)c(=O)c(C(=O)O)cn4CC)CC2)cc1,inactive
14,Nc1nnc(Sc2ccc(Cl)cc2[N+](=O)[O-])s1,inactive
15,c1ccc2oc(SCc3cn4ccccc4n3)nc2c1,inactive
16,NC(=O)c1cnn(Cc2ccc(Cl)cc2)c1N,inactive
17,CC(=O)Cn1cnc2sc(-c3ccccc3)cc2c1=O,inactive
18,Nc1ccc(S(=O)(=O)Nc2ccc(Cl)nn2)cc1,inactive
19,Cc1nc2cc(NC(=O)N3CCN(c4ccccn4)CC3)ccc2o1,inactive
20,Cc1ccc(C(=O)C2COC(=O)C2)cc1 (centres undefined),inactive
21,Cc1cc2nn(-c3ccccc3)nc2cc1NC(=O)c1cccs1,inactive
22,COc1cccc(NC(=O)CNC(=O)c2cccs2)c1,inactive
23,O=S(=O)(c1ccc(S(=O)(=O)N2CCN(C/C=C/c3ccccc3)CC2)cc1)N1CCCC1,inactive
24,COCCNC(=O)CSCc1c(F)cccc1Cl,inactive

# Source: PubChem BioAssay AID2253 (Southern Research Specialized Biocontainment Screening …, 2010)
